Values without a mark were called inactive. Calls follow the shape of the dose curve; as a rule, active = well fitted cell-killing curve with a large enough effect in the repeat runs; inconclusive = weak or mixed curves, or effect the other way; inactive = flat fitted curve, though single readings scatter.
assay: qHTS assay to identify small molecule HDAC inhibitors - cell viability counter screen (AID 1259365); conditions: HCT-116 viability, CellTiter-Glo ATP luminescence, 2 h; series mostly up to 92.4 µM; activity change, negative = cytotoxicity: at the top concentration; also: nearly all actives have a fitted effect of over 50% in size
Source text: U.S. Tox21 Program National Center for Advancing Translational Sciences [NCATS] NIH Chemical Genomics Center [NCGC] U.S. Environmental Protection Agency [EPA] National Institutes of Environmental Health Sciences [NIEHS] National Toxicology Program [NTP] U.S. Food and Drug Administration [FDA] Tox21 Assay Overview: Histone deacetylases (HDACs) are a group of epigenetic enzymes that regulate gene expression by histone deacetylation. HDACs are capable of introducing epigenetic modifications and such aberrations contribute to the onset and progression of several human diseases, thus making HDACs a popular therapeutic target. For identifying endogenous class I/II HDAC inhibitors a homogenous, luminogenic HDAC I/II cell based assay was used to measure the relative activity of class I and II HDACs from cells. Wild type HCT-116 cells were used to screen Tox21 compound libraries for identifying class I/II HDAC inhibitors.
Tox21 Assay Protocol Summary: HCT-116 cells were dispensed at 1,500 per well in 5uL of culture medium into white solid bottom 1536-well plates (Greiner Bio-One, Monroe, NC) using a Multidrop Combi (Thermo Scientific, Waltham, MA) dispenser. The assay plates were incubated at 37 C and 5% CO2 for an overnight, and then 23nL of compounds dissolved in DMSO and positive control were transferred using a Pintool station (Wako, San Diego, CA). The assay plates were incubated at 37C and 5% CO2 for 2hr. After compound treatment, 4uL of CellTiter-Glo reagent (Promega Corporation, Madison, WI) was added to each well of the assay plates using Flying Reagent Dispenser (FRD, Aurora Discovery, San Diego, CA) and incubated the assay plates at room temperature for 30min. The luminescence signal was quantified using a ViewLux plate reader (Perkin Elmer, Shelton, CT).
% is scaled to controls: 0 for no effect and ±100 for the full control effect.

Row | SMILES | activity change, negative = cytotoxicity
1 | NC[C@H]1O[C@H](O[C@H]2[C@H](O)[C@@H](O[C@H]3O[C@H](CO)[C@@H](O)[C@H](N)[C@H]3O)[C@H](N)C[C@@H]2N)[C@H](N)[C@@H](O)[C@@H]1O | -0.176% [at 19 µM]
2 | O=C1Nc2ccccc2C1=O | 0.923%
3 | c1coc(Cn2cccc2)c1 | 0.459%
4 | O=C(O)/C=C(\CC(=O)O)C(=O)O | -0.476% [at 42.5 µM]
5 | CCOC(=O)c1ccc(N(C)C)cc1 | -13.5%
6 | CC(CC(=O)Cl)CC(C)(C)C (stereo not given) | -0.232%
7 | NC(=O)CC[C@@H](N)C(=O)O | 1.94% [at 42.5 µM]
8 | CCO[Si](CC(C)C)(OCC)OCC | 2.02%
9 | O=C(c1ccccc1)c1cccc(O)c1 | 0.807%
10 | COC(=O)c1c(C)cc(O)c(C)c1O | 0.201%
11 | C=CCN1CCc2nc(N)sc2CC1 | -1.19% [at 42.5 µM]
12 | CC(C)(Sc1cc(C(C)(C)C)c(O)c(C(C)(C)C)c1)Sc1cc(C(C)(C)C)c(O)c(C(C)(C)C)c1 | -0.322% [at 42.5 µM]
13 | O=C(OOC(=O)c1ccccc1)c1ccccc1 | 1.58% [at 42.5 µM]
14 | COC(=O)c1cc(Cl)c(NC(C)=O)cc1OC | -0.347% [at 42.5 µM]
15 | COc1cc(S(N)(=O)=O)cc(C(=O)O)c1OC | 0.427% [at 42.5 µM]
16 | CCCc1ncc(C(=O)O)s1 | 4.82% [at 42.5 µM]
17 | CCCC(=O)OC | -2.42%
18 | CC(C)OCCO | 0.0147%
19 | O=C(O)CCC(=O)Nc1ccc(S(=O)(=O)Nc2nccs2)cc1 | -8.99% [at 42.5 µM]
20 | CCCCOCCCC | -0.765%

Row | SMILES | activity change, negative = cytotoxicity
21 | CCc1ncc(C)[nH]1 | -4.86%
22 | CC(C)C[P+](C)(CC(C)C)CC(C)C | -0.0012%
23 | COC(=O)c1ccccc1Cl | -0.44%
24 | Clc1cc(Cl)c(Cl)c(Cl)c1Cl | -2.22%
25 | CCCCC(O)/C=C(C)/C=C/C=C/C(=O)N1CCCC1=O (stereo not given) | -0.6% [at 42.5 µM]
26 | Cc1ccc2ccccc2n1 | -0.0727%
27 | C[C@]12C=CC(=O)C=C1[C@@H](F)C[C@@H]1[C@@H]2[C@@H](O)C[C@@]2(C)[C@H]1CC[C@]2(O)C(=O)CO | -0.725% [at 42.5 µM]
28 | CC12CCCC=C1C(=O)OC2=O (stereo not given) | -0.957%
29 | BrCCOc1ccccc1 | 7.79%
30 | CCCCN1C(=O)c2ccccc2C1=O | -2.32%
31 | C=CCCCCCCCCCCCCCC | 1.69% [at 19 µM]
32 | Cc1ccc(NC(N)=O)cc1 | -0.481%
33 | CC(C)(C)OC(=O)c1ccccc1C(=O)O | 1.98%
34 | N=C(N)N1CCc2ccccc2C1 | -4.02% [at 8.39 µM]
35 | CC(=O)/C=C/C=C1/C2CCC(C2)C1(C)C (stereo not given) | 0.684% [at 42.5 µM]
36 | CCCC(=O)CC | 0.663%
37 | CN1CCN(C(=O)C2CCCCC2)CC1 | -1.07% [at 42.5 µM]
38 | CCC(C)SSC(C)CC (stereo not given) | 2.04%
39 | CCN(CC)CC(=O)Oc1ccc(NC(C)=O)cc1 | 0.467% [at 42.5 µM]
40 | N=C(N)S(=O)O | -1.7%

From PubChem BioAssay (Tox21)
